From PubChem BioAssay (Tox21)
Where “and” joins values, the source holds several entries; their conditions need not be identical. Equal values may be shown once. Records with an inconclusive call do not appear. A call without a number means that no potency is given here. Calls of active or inactive are those of the source. Calls follow the shape of the dose curve; as a rule, active = well fitted inhibition curve with a large enough effect in the signal ratio in the repeat runs (not every such curve was filed as active); inconclusive = weak or mixed curves, or effect the other way; inactive = no such curve, though single readings can be large or run the other way; the % refers to the signal ratio.

Molecular target: Estrogen receptor beta (Homo sapiens) (UniProt Q92731)
Sequence (Q92731 whole entry, looked up): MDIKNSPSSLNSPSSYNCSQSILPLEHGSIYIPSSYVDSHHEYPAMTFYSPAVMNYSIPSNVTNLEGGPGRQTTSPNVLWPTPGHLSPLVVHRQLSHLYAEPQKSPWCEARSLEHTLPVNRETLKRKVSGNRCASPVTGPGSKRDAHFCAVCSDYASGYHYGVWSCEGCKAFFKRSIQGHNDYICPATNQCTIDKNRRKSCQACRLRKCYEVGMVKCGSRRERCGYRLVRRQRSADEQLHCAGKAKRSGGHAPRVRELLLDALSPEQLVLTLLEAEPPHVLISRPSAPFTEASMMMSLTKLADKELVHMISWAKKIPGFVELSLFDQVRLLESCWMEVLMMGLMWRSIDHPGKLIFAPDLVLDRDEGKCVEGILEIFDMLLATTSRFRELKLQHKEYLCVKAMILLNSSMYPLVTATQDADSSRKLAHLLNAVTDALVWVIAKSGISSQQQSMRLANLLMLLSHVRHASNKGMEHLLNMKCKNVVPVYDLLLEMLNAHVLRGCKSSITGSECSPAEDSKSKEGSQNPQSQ
Test: qHTS assay to identify small molecule antagonists of the estrogen receptor beta (ER-beta) signaling pathway (AID 1259378)
Conditions: ER-beta-UAS-bla HEK293T, beta-lactamase FRET ratio, 16 h; series mostly up to 92.4 µM
Description: National Center for Advancing Translational Sciences [NCATS]
NIH Chemical Genomics Center [NCGC]
U.S. Environmental Protection Agency [EPA]
National Institutes of Environmental Health Sciences [NIEHS]
National Toxicology Program [NTP]
U.S. Food and Drug Administration [FDA]
Estrogen receptor (ER), a nuclear hormone receptor, plays an important role in development, metabolic homeostasis and reproduction. Two subtypes of ER, ER-alpha and ER-beta, have similar expression patterns with some uniqueness in both types. Endocrine disrupting chemicals (EDCs) and their interactions with steroid hormone receptors like ER causes disruption of normal endocrine function. To identify the compounds that inhibit ER signaling, an ER-beta-UAS-bla GripTite cell line (Life Technologies, Madison, WI, USA) containing a beta-lactamase reporter gene under the control of an UAS response element was used to screen Tox21 10K compound library.
Tox21 Assay Protocol Summary:
ER-beta-UAS-bla HEK293T cells were dispensed at 2,000 cells/4 uL of assay medium containing 2% charcoal stripped FBS per well into black wall/clear-bottom 1536-well plates using a Multidrop Combi (ThermoFisher Scientific, Waltham, MA) dispenser. After the assay plates were incubated at a 37C and 5% CO2 for 6 hr, 23 nL of compounds dissolved in DMSO, positive controls or DMSO only was transferred to the assay plate by a Pintool station (Kalypsys, San Diego, CA), followed by addition of 1 uL (1nM as final concentration) of 17-beta-estradiol (E2) in assay medium using a BioRAPTR FRD (Flying Reagent Dispenser, Aurora Discovery, San Diego, CA). The plates were incubated at 37C and 5% CO2 for 16 hr. Then 1 uL of LiveBLAzerTM B/G FRET substrate was added using a Flying Reagent Dispenser, the plates were incubated at room temperature for 2 hours, and fluorescence intensity was measured by an Envision plate reader (PerkinElmer, Shelton, CT).
Potency is read from the fitted curve at half-maximal effect.

Structure (SMILES) | Potency
CN(C)N | inactive
CC(Oc1cccc(Cl)c1)C(=O)O (stereo not given) | inactive
N#CC(C#N)=C(C#N)C#N | inactive
CCC1CCC(=O)O1 (stereo not given) | inactive
Cc1nnc(-c2ccccc2)c(=O)n1N | inactive
Clc1ccc2ccccc2c1 | inactive
CC1(C)CC(=O)CC(C)(C)N1[O] | inactive
Nc1ccc2c(c1)Cc1ccccc1-2 | inactive
CCCCC(CC)COC(=O)c1c(Br)c(Br)c(Br)c(Br)c1C(=O)OCC(CC)CCCC (stereo not given) | inactive
Cc1ncc(C[n+]2csc(CCO)c2C)c(N)n1 | inactive
COP(=O)(OC)OC(Br)C(Cl)(Cl)Br (stereo not given) | inactive
CC(C)(c1ccccc1)c1cc(-n2nc3ccccc3n2)c(O)c(C(C)(C)c2ccccc2)c1 | inactive
CON(C)C(=O)Nc1ccc(Cl)cc1 | inactive
COCc1cnc(C2=NC(C)(C(C)C)C(=O)N2)c(C(=O)O)c1 (stereo not given) | inactive
CCOP(=O)(O)C(N)=O | inactive
Cc1nc2ccccc2c(=O)n1-c1ccccc1Cl | inactive
CC(C)c1ccc(NC(=O)N(C)C)cc1 | inactive
COC(=O)C1(O)c2ccccc2-c2ccccc21 | inactive
CCCCCCCCCCCCN(C)C | inactive
C1CCNCC1 | inactive

Structure (SMILES) | Potency
CCCCOC(=O)CCC(=O)OCCCC | inactive
C[N+](C)(C)CCOC(=O)C(O)(c1ccccc1)c1ccccc1 | inactive
O=C([O-])c1ccccn1.O=C([O-])c1ccccn1.O=C([O-])c1ccccn1.[Cr+3] | inactive
CCCCNC(=O)OCC#CI | inactive
OCCCl | inactive
C=C(C)C(=O)OCCCCOC(=O)C(=C)C | inactive
CCCN(CCC)c1c([N+](=O)[O-])cc(C(C)C)cc1[N+](=O)[O-] | inactive
NP(N)(=O)NC(=O)c1ccc(F)cc1 | inactive
CNC(=O)Oc1cccc(N=CN(C)C)c1 | inactive
O=C(N[C@H]1CN2CCC1CC2)c1ccc2c(c1)OCCO2 | inactive
O=C(O)COc1cc(Cl)c(Cl)cc1Cl | inactive
CC(C)(C)OOC(C)(C)CCC(C)(C)OOC(C)(C)C | inactive
C=CCc1ccccc1O | inactive
CC(C)(C#N)C(C)(C)C#N | inactive
C=CC(=O)NC(C)(C)CC(C)=O | inactive
O=C(CCl)CCl | inactive
O=[N+]([O-])c1cc(Cl)c(Cl)cc1Cl | inactive
O=P(OCC(Br)CBr)(OCC(Br)CBr)OCC(Br)CBr (stereo not given) | 23.1 µM (active)
CCCSP(=S)(OCC)Oc1ccc(SC)cc1 (stereo not given) | inactive
CCCCCCCCn1sccc1=O | 27.4 µM (active) and 32.1 µM (active)
